Compound activity as filed in PubChem BioAssay.
Tgondii IFNg = blocks Toxoplasma gondii growth in the presence of IFN-gamma. actives 3.8% (n = 69,000). Toxoplasma gondii growth in IFN-gamma-treated host cells; active compounds read low. AID 1259416. activity change, negative = inhibition, % (concentration not given with the values); in the data active = activity change below about -70%, passing the limit was not always enough;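 note: host cells are HeLa cells infected with Toxoplasma gondii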
Starred values were filed as active, the others as inactive; i = inactive. Shown is part of a subset that was picked to be rich in hits.

SMILES	Tgondii IFNg
CCC(=O)N1CCC2(CC1)CC(CC(N)=O)c1ccc(F)cc12 (centres undefined)	-22
Cn1cc(C(=O)N2CC[C@H]3[C@@H]2CCN3S(C)(=O)=O)cn1	1
CCOc1ccc(C(=O)NCCc2csc(-c3cccc(F)c3)n2)cc1OCC	54
COCCn1c(C(=O)N(C)C)cc2c1c1ccccc1n2C	58
Cc1ccc(-c2nc(Cn3nnc(C(=O)NCc4ccco4)c3C)c(C)o2)cc1	0
CC1CCN(S(=O)(=O)c2ccc3c(c2)CCC(=O)N3CC(=O)Nc2ccccc2)CC1	-2
Nc1cccc(-n2c(CO)nc3ccccc32)n1	-39
O=S(=O)(c1ccccc1)N1CCCCN2[C@H](CO)[C@@H](c3ccc(C#CC4CCCC4)cc3)[C@@H]2C1	-25
O=C(NCCc1nc(-c2cccnc2)n[nH]1)c1nc2c(s1)CCCC2	-2
C[C@@H]1CN([C@@H](C)CO)C(=O)CCCn2nncc2CO[C@@H]1CN(C)S(=O)(=O)c1ccccc1C#N	168
CC1=CC(C)C(COC(=O)NC2CCCCC2)(COC(=O)NC2CCCCC2)C(C)C1 (centres undefined)	-101*
Cc1ccc(-c2nnn(CC(=O)Nc3ccc(N4CCCS4(=O)=O)cc3)n2)cc1	5
O=C(COc1ccc(Cl)cc1)Nc1ccc(Cl)cn1	197
COc1ccc(-c2nc(NCCCN3CCN(C)CC3)c3ccccc3n2)cc1	-51
CCCC(=O)N1CC2(C1)CN(CC1CC1)[C@@H](CO)c1[nH]c3cc(OC)ccc3c12	51
Cc1ccc(S(=O)(=O)NCc2nc(-c3ccccc3)oc2C)cc1C	-106*
O=C(c1cc(-c2ccn(C3CCCC3)n2)n2ccccc12)N1CCCCC1	-27
C[C@@H]1CN([C@@H](C)CO)C(=O)CCCn2cc(nn2)CO[C@H]1CN(C)Cc1ccccc1	347
Cc1cccc(Nc2nc(C(=O)NCc3ccc(N(C)C)cc3)nc3ccccc23)c1	-78*
C[C@H](CO)N1C[C@H](C)[C@@H](CN(C)C(=O)[C@H](Cc2ccccc2)N(C)C)OCc2ccccc2-c2ccccc2C1=O	-44
COc1ccc2c(c1)c([C@@H]1CN(Cc3ccsc3)C[C@H]1N(C)C)cn2C	263
CC(c1cccc(-c2ccc(-c3nc(C4CC4)no3)cn2)c1)N1CCCC1 (centres undefined)	-3
CC(=O)N1CCC2(CCOCC2NC(=O)c2ccccc2)CC1 (centres undefined)	-93*
O=C(NC1CCCC1)N1CC[C@H]2CN(Cc3ccc(Cl)cc3)S(=O)(=O)[C@@H]2CC1	-89*
COc1ccc(CNC(=O)C2CCCN(Cc3nc(-c4cccc(C)c4)oc3C)C2)cc1 (centres undefined)	-83*
SMILES	Tgondii IFNg
O=C(Nc1ccccc1OCCCc1ccccc1)c1ccccn1	5
O=C(NCCO)C(C(=O)NCCO)C1CCS(=O)(=O)C1 (centres undefined)	-56
Cc1cnn(C)c1NC(=O)c1cccc(CN(C)Cc2cnccn2)c1	2
CCn1c(=O)c(-c2nc(-c3ccc(OC)cc3)no2)c(O)c2ccccc21	67
CC(=O)Nc1ccc2nc(-c3[nH]cnc3-c3ccccc3)ccc2c1	-1
COc1cc2c(cc1OC)C1N(CC2)C(C(C)=O)=NN1c1ccc(C)cc1 (centres undefined)	37
O=C(NCCSC1=NCCN1)c1cccnc1Oc1ccccc1	34
Cc1nn(C)cc1NC(=O)C[C@@H]1CC[C@@H]2[C@H](COc3ccc(NC(=O)c4cccc(F)c4)cc3C(=O)N2C)O1	5
COc1ccc(S(=O)(=O)N(C)Cc2nc(-c3ccccc3C)oc2C)cc1	9
CCn1c(C)cc(C)c(C(=O)N2CCOC(c3ccc(Cl)cc3)C2)c1=O (centres undefined)	6
COc1ccc(CCC(=O)N2CCC(n3nnc4cc(F)ccc4c3=O)CC2)cc1	25
Cc1ccc(NC(=O)[C@H]2C[C@H](C(=O)O)CN(C3Cc4ccccc4C3)C2)cn1	11
Cc1ncc(-c2cc(C)on2)c(C2CCCNC2)n1 (centres undefined)	-7
COc1cccc(-c2cc(C(=O)O)on2)c1	5
CC(C)Oc1ccc(C(=O)NCCc2csc(-c3ccc(Cl)cc3)n2)cc1	7
Cc1nn(Cc2nc(-c3ccc(NC(=O)c4ccc(C#N)cc4)cc3)oc2C)c(C)c1C	184
Cc1noc(C)c1NC(=O)Nc1ccc2c(c1)C(=O)N([C@@H](C)CO)C[C@@H](C)[C@@H](CN(C)S(=O)(=O)c1cccs1)OCCCC[C@H](C)O2	i
Cc1nc2ncccn2c1C(=O)N1CCC(c2cc(C(C)C)n[nH]2)CC1	-2
O=C1NC2(C=Cc3c(ccc4ccccc34)O2)Oc2ccccc21 (centres undefined)	-107*
COc1ccc(-c2nc(C)c(CCNC(=O)C(=O)Nc3ccc(Cl)cc3)s2)cc1OC	-49
CO[C@H]1CN(C)C(=O)c2ccc(NC(=O)c3nc4ccccc4s3)cc2OC[C@H](C)N(Cc2cccnc2)C[C@H]1C	-113*
COc1ccccc1N(Cc1nc(-c2cccc(C)c2)oc1C)S(=O)(=O)c1ccc(C)cc1	2
COc1ccc2[nH]c(C(=O)NCCCn3cncn3)c(C)c2c1	5
COc1ccc(-c2nc(C)c(CCNC(=O)C(=O)Nc3ccccc3F)s2)cc1OC	65
CN(Cc1ccccc1)C1COC2(CCN(C(=O)CC(C)(C)C)CC2)C1 (centres undefined)	-11
SMILES	Tgondii IFNg
Cc1ccc(NC(=O)CN2C(=O)CCc3cc(S(=O)(=O)N4CCC(C)CC4)ccc32)cc1F	-47
COc1ccc(-c2cccc(-c3nc(C(=O)N(C)C)cc4c3[C@@H](CCO)N([S@](=O)C(C)(C)C)C4)c2)cc1	-23
Cc1oc(C2CCN(S(=O)(=O)c3ccc(F)cc3)CC2)nc1C(=O)N1CCCC1	-29
O=C(Nc1cccc(F)c1)N1CCCCN2[C@H](CO)[C@@H](c3ccc(C#Cc4cccnc4)cc3)[C@H]2C1	-62
OC[C@H]1O[C@@H](c2ccc(Cl)c(Cc3ccc(O[C@H]4CCOC4)cc3)c2)[C@H](O)[C@@H](O)[C@@H]1O	16
COc1cccc(OC)c1C(=O)c1ccncc1	-24
CN(C)C(=O)N1CCOC2(CCN(S(C)(=O)=O)CC2)c2ccccc21	5
Cc1occc1C(=O)N1CCN(CC2CC2)c2ncccc2C1	196
O=C(CC1CC1)N[C@H]1CN(C(=O)c2ccoc2)C[C@@H]2CCCO[C@H]21	-47
O=C(c1ccc(Br)cc1)N(C1=NCCCCS1)c1ccccc1	-36
CN(C)C1CCN(S(=O)(=O)Cc2ccccc2)C(C(=O)O)C1 (centres undefined)	-30
Cn1ccnc1-c1ccc(N2CCN(C/C=C/c3ccccc3)CC2)nn1	13
CCc1ccc(C(=O)Nc2ccc3c(c2)CCC(=O)N3CCOC)cc1	-74*
Nc1cc(Cl)c(NC2=NCCN2)c(Cl)c1	13
N#C[C@H]1[C@@H](c2ccc(-c3cccc(F)c3)cc2)[C@@H](CO)N1C(=O)NC1CCCC1	-20
CCCCCCCc1ccc(C(=O)NC(=S)Nc2cc(C)on2)cc1	-92*
O=C(c1ccc2c(c1)OCO2)N1CCc2c([nH]c3ccccc23)C1c1ccccc1 (centres undefined)	-98*
O=C(NCC1CCCCC1)[C@@H]1[C@@H](CO)[C@@H]2Cn3c(ccc(-c4ccc(F)cc4)c3=O)[C@H]1N2	-20
CSc1cccc(NC(=O)c2nc(Nc3cccc(C)c3)c3ccccc3n2)c1	-82*
Cc1c(CN(C)Cc2ncc[nH]2)[nH]c2ccccc12	-3
CCOc1ccc(NC(=O)N2CCN(Cc3nc(-c4ccccc4C)oc3C)CC2)cc1	0
O=C(c1ccn[nH]1)N1CC[C@H]2CN(Cc3ccc(Cl)cc3)S(=O)(=O)[C@@H]2CC1	-73*
Cc1[nH]c2c(c1C(=O)N1CCCC3(CCN(C)C3)C1)C(=O)CCC2 (centres undefined)	2
COc1ccccc1-c1ccc([C@@H]2[C@@H](CO)N3CCCCN(C(=O)c4cccnc4)C[C@H]23)cc1	15
O=C(CCc1ccccc1)N1CCC2(CC1)Nc1ccc(Cl)cc1-n1cccc12	-121*
